# Measurements published in paper PMC4336329 (PLoS ONE, 2015).
# About 2,200 (0.71%) of roughly 310,000 compounds showed an effect of 50% or more. The effect is printed as a negative number. The list comes from a sample in which strong results are over-represented; it also holds similar structures and randomly drawn compounds.
# Biological target: human ether-à-go-go-related gene (hERG) potassium channel (human, UniProt Q12809)
# Assay: primary screen, population patch clamp on CHO cells stably expressing hERG; higher = less effect of the substance
# human ether-à-go-go-related gene (hERG) potassium channel, sequence (Q12809 whole entry, looked up): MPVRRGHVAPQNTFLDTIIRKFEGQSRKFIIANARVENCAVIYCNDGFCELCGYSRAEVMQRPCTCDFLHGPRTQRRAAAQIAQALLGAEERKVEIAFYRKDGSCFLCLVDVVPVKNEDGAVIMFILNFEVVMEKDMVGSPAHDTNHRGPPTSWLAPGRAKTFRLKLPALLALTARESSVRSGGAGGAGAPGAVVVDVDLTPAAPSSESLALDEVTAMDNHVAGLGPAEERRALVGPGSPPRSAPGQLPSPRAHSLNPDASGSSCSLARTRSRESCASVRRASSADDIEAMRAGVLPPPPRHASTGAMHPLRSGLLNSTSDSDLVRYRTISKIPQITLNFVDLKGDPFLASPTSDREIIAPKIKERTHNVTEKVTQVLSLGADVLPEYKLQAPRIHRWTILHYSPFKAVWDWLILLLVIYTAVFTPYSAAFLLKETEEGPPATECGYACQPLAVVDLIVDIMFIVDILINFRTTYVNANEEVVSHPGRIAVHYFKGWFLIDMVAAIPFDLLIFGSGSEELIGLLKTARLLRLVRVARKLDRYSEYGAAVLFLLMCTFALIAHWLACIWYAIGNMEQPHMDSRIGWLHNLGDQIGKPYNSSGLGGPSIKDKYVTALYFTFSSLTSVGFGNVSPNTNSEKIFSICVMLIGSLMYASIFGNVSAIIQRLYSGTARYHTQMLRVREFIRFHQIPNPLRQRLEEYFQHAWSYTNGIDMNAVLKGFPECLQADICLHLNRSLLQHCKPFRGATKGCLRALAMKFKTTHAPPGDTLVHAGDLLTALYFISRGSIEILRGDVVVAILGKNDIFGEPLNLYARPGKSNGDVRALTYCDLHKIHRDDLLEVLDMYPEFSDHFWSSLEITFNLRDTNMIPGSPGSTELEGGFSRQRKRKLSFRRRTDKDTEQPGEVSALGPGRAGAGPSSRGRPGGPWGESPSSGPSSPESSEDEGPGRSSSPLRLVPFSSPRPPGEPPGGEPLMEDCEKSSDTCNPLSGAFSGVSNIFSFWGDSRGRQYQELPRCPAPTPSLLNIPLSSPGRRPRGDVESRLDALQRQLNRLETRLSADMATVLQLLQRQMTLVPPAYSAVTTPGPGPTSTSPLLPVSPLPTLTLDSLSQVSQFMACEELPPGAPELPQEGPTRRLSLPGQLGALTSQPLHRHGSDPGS
row,SMILES,"hERG current change (%, negative = inhibition) at 1uM [%]"
1,COC(=O)C1=C(c2ccc(-c3ccccc3)c(F)c2)C[C@@H]2CC[C@H]1N2C(=O)NCCc1ccccc1,15.4
2,Cc1ccc2nc(C)cc(N/N=C/c3ccc(F)cc3)c2c1,0.285
3,Cc1ccccc1C(=O)Nc1ccnn1C1CCN(Cc2ccccn2)CC1,-14.6
4,O=C(NNC(=O)c1sc2cccc(Cl)c2c1Cl)Nc1ccccc1,13.9
5,Brc1ccc(-[n+]2c(-c3ccccc3)cc(-c3ccccc3)cc2-c2ccccc2)cc1.[O-][Cl+3]([O-])([O-])[O-],-18.7
6,O=C(Nc1cnccn1)c1ccncc1,-8.03
7,Cl.OC(CN1C2=NCCCN2c2ccccc21)c1ccc(Br)cc1 (centres unmarked),-86.2
8,O=C(NCc1ccco1)C1CCN(S(=O)(=O)c2ccc(-n3cnnn3)cc2)CC1,-62.1
9,CN1/C(=C\C(=O)c2ccco2)C(C)(C)c2ccccc21,4.59
10,Cc1cc(NC(=O)CSc2nc3c(c(=O)n2-c2ccccc2)SC(C)C3)no1 (centres unmarked),-8.78
11,OCC1(CCOc2ccccc2)CCN(Cc2ccccc2C(F)(F)F)CC1,3.9
12,Cc1sc2ncn(CC(=O)NCCCC(=O)N3CCC4(CC3)OCCO4)c(=O)c2c1C,10.7
13,CCCCN(C)CCN1C(=O)C2C(C(=O)Nc3ccc(OC)cc3)C3C=CC2(O3)C1C(=O)NC1CCCCC1 (centres unmarked),3.44
14,Cc1csc(N2CCCC2c2nc3cc(Cl)c(N4CCCCC4)cc3n2CCOCCO)n1 (centres unmarked),-2.57
15,Cc1ccc2c(CN3CCC(C)CC3)cc(=O)oc2c1,-1.03
16,CCOc1ccc(C(=O)N2CCN(Cc3ccccc3)CC2)cc1,-60.3
17,COc1ccc(CCNC(=O)c2cnc3ccccn3c2=O)cc1,-1.13
18,COc1ccc(NC(=O)CN2CCN(S(=O)(=O)c3ccc(Cl)cc3)CC2)cc1,-64.1
19,Clc1ccc(-c2nnc(NCCN3CCCC3)c3ccccc23)cc1,-55.1
20,CCOC(=O)C(C)Oc1cccc2c(=O)n(CC(=O)N3CCCc4ccccc43)ccc12 (centres unmarked),15.8
21,CCC(C)N(CCNC(=O)CC1Oc2ccc(C)cc2NC1=O)C1CCCCC1 (centres unmarked),-58.1

row,SMILES,"hERG current change (%, negative = inhibition) at 1uM [%]"
1,CCc1ccc2[nH]c(=O)c(CN(CCN(C)C)C(=O)Nc3ccccc3OC)cc2c1,-41.4
2,COc1ccc(CNC(=O)C2(CC3CC(c4ccccc4)=NO3)CCN(C(=O)c3cccc(O)c3)CC2)cc1 (centres unmarked),8.84
3,CCC(C)(C(=O)NC1CCCCC1)N(CC1CCCO1)C(=O)CNC(=O)c1ccccc1 (centres unmarked),9.5
4,O=C(OCc1cccc(Cl)c1)c1cc([N+](=O)[O-])ccc1N1CCOCC1,-5.04
5,Cc1cccc(OCC(=O)N2CCN(Cc3ccncc3)CC2)c1.O=C(O)C(=O)O,10.2
6,Cc1ccc(C(=O)C[n+]2cccc3ccccc32)cc1.[Br-],7.24
7,C(=C\c1ccccc1)/CSc1nnc(-c2ccncc2)n1Cc1ccco1,-26.9
8,COCCn1c(SCC(=O)NC2(C#N)CCCCC2)nc2ccccc2c1=O,-12.8
9,O=C(NS(=O)(=O)c1ccccc1)c1ccccc1O,0.636
10,c1ccc(Nc2nn[nH]n2)cc1,10.1
11,O=C(NCCNC(=O)c1cc(OCC(F)(F)F)ccc1OCC(F)(F)F)Nc1ccccc1,-15
12,COc1ccc(CCN(C)C2CCCN(S(=O)(=O)N(C)C)C2)cc1OC (centres unmarked),8.71
13,CCN(CC)S(=O)(=O)c1ccc(Cl)c(NC(=O)CSc2nnc(-c3cccs3)o2)c1,5.51
14,COc1ccc(/C=C/c2cc(=O)c3cc(Cl)ccc3o2)cc1,9.88
15,O=C(CN(Cc1ccc(Br)cc1)S(=O)(=O)c1ccccc1)NCC1CCCO1 (centres unmarked),11.8
16,CC(C)Oc1cccc(C(=O)C2CCCN(Cc3ccc(Oc4ncccn4)cc3)C2)c1 (centres unmarked),-7.28
17,COC(=O)c1ccc(Cn2nc(C)c([N+](=O)[O-])c2C)o1,2.01
18,Cc1cccn2c(=O)c3cc(C(N)=S)c(=N)n(CCCN4CCOCC4)c3nc12,-90.5
19,CCOC(=O)C1(Cc2ccccc2)CCN(Cc2cccc3nccnc23)CC1,-10.3
20,COc1ccc(NC(=O)CSc2nnc(Cc3ccc(C)cc3)c(=O)n2N)cc1OC,4
21,OC1(c2cccc(C(F)(F)F)c2)CCN(CCN2CCCCC2)CC1,16.2

row,SMILES,"hERG current change (%, negative = inhibition) at 1uM [%]"
1,Cc1ccc2c(c1)N(C(=O)CCC(=O)NCCCN1CCN(C)CC1)CC(C)O2 (centres unmarked),8.82
2,COC(=O)Nc1ccc(S(=O)(=O)N2CCCC(C(=O)N3CCN(C)CC3)C2)cc1 (centres unmarked),7.31
3,COc1cc(OC)cc(C(=O)N2CCC(C(=O)c3ccc(F)cc3)CC2)c1,-1.28
4,O=C(Nc1cc(C(=O)N2CCOCC2)ccc1N1CCCC1)c1cccs1,-78.2
5,Cc1ccc2nc3nc(NCC4CCCO4)c(C(=O)NC4CCCC4)cc3c(=O)n2c1 (centres unmarked),-83.8
6,Cc1ccccc1OCC(O)CN1CCN(C)CC1.Cl (centres unmarked),5.66
7,CC1CCN(C(=O)COC(=O)c2cn(C)c3ccccc23)CC1,7.49
8,COc1cccc(CC2(CO)CCCN(Cc3cn(C)c4ccccc34)C2)c1 (centres unmarked),-54.8
9,OC(COc1ccc(OCC(O)CN2CCCCC2)cc1)CN1CCCCC1 (centres unmarked),18.1
10,CC1(C)CC(=O)C(C2c3ccccc3S(=O)(=O)c3ccccc32)C(=O)C1,16.3
11,Cc1ccccc1C(=O)Nc1ccccc1C(=O)N1CCC(C)CC1,11.7
12,Cc1ccc(S(=O)(=O)N(CCC#N)CCN2CCCC2)cc1,2.4
13,CCOC(=O)C1(CCc2ccccc2)CCN(Cc2ccccn2)CC1,-57.1
14,CCN(CC)CCCNC(=O)c1cn(C)c2ccc(S(=O)(=O)N(C)C3CCCCC3)cc2c1=O,12.2
15,COC(=O)c1ccc(CN2CCC(CO)(CCOc3ccccc3)CC2)cc1,-81.7
16,OC(COc1ccc(OCC(O)CN2CCN(Cc3ccccc3)CC2)cc1)CN1CCN(Cc2ccccc2)CC1 (centres unmarked),6.14
17,O=C(CN1CCN(CC(=O)Nc2cccc(F)c2)CC1)Nc1ccc(-c2ccccc2)cc1,13.6
18,Cc1ccc(CN2CCN(Cc3cccc(C)n3)CC2CCO)cc1 (centres unmarked),-2.38
19,CCn1cc(C(=O)NCCCN2CCCC2)c(=O)c2cc(S(=O)(=O)N3CCc4ccccc4C3)ccc21,6.45
20,CCCCCCC(O)(CCN1CCCCC1)c1ccccc1.Cl (centres unmarked),-17.1
21,CCOC(=O)C[n+]1c(C)csc1C.[Br-],9.26

row,SMILES,"hERG current change (%, negative = inhibition) at 1uM [%]"
1,CC1CCCN(CCOCCOc2ccc(Br)cc2Cl)C1.O=C(O)C(=O)O (centres unmarked),-7.22
2,COc1ccccc1NC(=O)Cn1nnc(-c2ccccc2NC(=O)c2ccco2)n1,14.7
3,Cc1ccc(OCC(O)CN2CCC(Cc3ccccc3)CC2)c(C)c1.Cl (centres unmarked),-49.9
4,COc1ccc(CN2CCCC(C(=O)c3ccc(Cl)cc3)C2)cc1Cn1cncn1 (centres unmarked),-59.9
5,O=C(/C=C/c1ccc(Cl)cc1)N1CCN(Cc2ccccc2)CC1,-12.8
6,COc1cccc(NC(=O)CCN2CCC(C(N)=O)CC2)c1,16.9
7,O=C(O)C1Nc2ccc(C(F)(F)F)cc2C2OCCC12 (centres unmarked),10.7
8,O=C(Nc1ccc2c(c1)OCCO2)C1CCN(C(=O)c2ccc(F)cc2)CC1,5.7
9,CC(=O)N(C)c1ccc(NC(=O)Nc2ccc(Cl)cc2)cc1,8.67
10,O=C(NCCCN1CCOCC1)c1onc(CSc2ccccc2)c1C(=O)NCCCN1CCOCC1,14.7
11,O=C(Nc1ccc(-n2ccc(C(F)(F)F)n2)cc1)Nc1cccc(Cl)c1,11.3
12,COc1ccc(C[C@H]2CN3C(=NC[C@@H]3C)N2CCNC(=O)CCC2CCCCC2)cc1,-63.7
13,COc1ccc(C(C)=O)cc1COC(=O)c1cnc(C)cn1,17.6
14,COc1ccccc1/C=C1\SC(=O)N(CCC(=O)N2CCCCC2CCO)C1=O (centres unmarked),14.7
15,CCCn1c(SCC(=O)Nc2nonc2C)nnc1-c1ccoc1C,5.83
16,COc1ccc(CC(=O)NCC2CCCN(Cc3cccc(C(F)(F)F)c3)C2)cc1 (centres unmarked),5.75
17,O=C(O)C(=O)O.O=[N+]([O-])c1cccc(OCCN2CCC(Cc3ccccc3)CC2)c1,-23.6
18,Cc1cccc(COc2coc(CN3CCN(C(=O)c4ccco4)CC3)cc2=O)c1,-7.28
19,COc1cccc(N2CCN(C(=O)Cn3c(=O)oc4ccccc43)CC2)c1,4.28
20,CCOc1ccc(C(=O)CCC(=O)N(CC)CC(=O)NCc2ccc(Cl)cc2)cc1,-8.36
